Data on 99 compounds can be found in ChEMBL document CHEMBL1201862, “PubChem BioAssay data set” (2004).

About 2,100 (0.53%) of roughly 400,000 compounds were called active. About 14% were inconclusive and are not listed. How the calls were made is not given here. Shown is part of a subset that was picked to be rich in actives.

Chain of Ataxin-2 (Homo sapiens) (Q99700 whole entry): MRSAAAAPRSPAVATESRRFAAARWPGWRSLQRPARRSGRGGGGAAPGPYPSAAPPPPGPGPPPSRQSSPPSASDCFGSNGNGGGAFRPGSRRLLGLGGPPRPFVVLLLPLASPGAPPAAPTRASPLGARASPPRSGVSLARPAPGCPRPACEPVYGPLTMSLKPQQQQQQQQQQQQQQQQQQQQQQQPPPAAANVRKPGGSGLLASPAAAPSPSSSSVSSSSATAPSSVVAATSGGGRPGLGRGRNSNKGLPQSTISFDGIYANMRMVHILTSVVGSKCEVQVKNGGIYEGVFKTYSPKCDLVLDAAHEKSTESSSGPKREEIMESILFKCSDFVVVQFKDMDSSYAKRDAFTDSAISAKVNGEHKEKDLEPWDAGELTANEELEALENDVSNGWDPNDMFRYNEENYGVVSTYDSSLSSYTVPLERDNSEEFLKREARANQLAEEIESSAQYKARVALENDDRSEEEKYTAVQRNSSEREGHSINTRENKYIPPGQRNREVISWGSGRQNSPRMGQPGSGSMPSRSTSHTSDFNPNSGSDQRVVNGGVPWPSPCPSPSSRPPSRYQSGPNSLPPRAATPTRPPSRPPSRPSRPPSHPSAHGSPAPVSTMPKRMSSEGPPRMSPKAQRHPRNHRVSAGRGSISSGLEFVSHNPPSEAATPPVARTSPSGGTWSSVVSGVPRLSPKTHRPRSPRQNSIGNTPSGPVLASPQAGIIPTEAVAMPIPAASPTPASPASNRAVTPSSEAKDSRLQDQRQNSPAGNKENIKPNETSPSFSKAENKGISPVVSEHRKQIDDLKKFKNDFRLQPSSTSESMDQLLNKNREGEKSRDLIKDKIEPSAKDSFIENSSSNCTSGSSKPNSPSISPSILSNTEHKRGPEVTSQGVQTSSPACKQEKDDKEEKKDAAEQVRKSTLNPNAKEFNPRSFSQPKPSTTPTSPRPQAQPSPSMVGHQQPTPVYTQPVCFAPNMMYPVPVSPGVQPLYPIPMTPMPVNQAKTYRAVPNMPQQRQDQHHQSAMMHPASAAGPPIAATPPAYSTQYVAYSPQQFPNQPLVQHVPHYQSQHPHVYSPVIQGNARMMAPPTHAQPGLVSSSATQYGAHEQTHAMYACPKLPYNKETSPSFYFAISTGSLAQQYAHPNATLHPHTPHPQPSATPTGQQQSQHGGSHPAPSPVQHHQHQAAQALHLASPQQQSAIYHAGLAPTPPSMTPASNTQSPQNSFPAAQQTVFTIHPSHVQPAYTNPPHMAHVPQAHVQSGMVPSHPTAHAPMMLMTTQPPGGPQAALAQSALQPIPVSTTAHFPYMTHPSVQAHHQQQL

The assay has as its target Ataxin-2 (Homo sapiens) (UniProt Q99700). The experiment in a line: qHTS for Inhibitors of ATXN expression. The format is functional.
`CC1=C(C(=O)Nc2ccccn2)C(c2cn(C)nc2C)C2=C(O)CCCC2=N1` (centres undefined): the Potency result was “inactive”.

As for `COc1ccc(C2c3c(ncn(CCCO)c3=N)Oc3ccc4ccccc4c32)cc1` (centres undefined), the Potency was 25.1 µM (active).

As for `COc1ccccc1N1N=C(c2cccs2)CC1c1ccccc1` (centres undefined), the Potency result is “inactive”.

Consider `Oc1ccccc1C1=NN(c2ccccc2)C(c2ccccc2)C1` (centres undefined), for which the Potency entry is “inactive”.

Take `COC(=O)C1=CN(Cc2ccc(OC)c(OC)c2)C=C(C(=O)OC)C1c1cccc(OC)c1OC`: the Potency result was “inactive”.

As to `C=CC[C@@H](Cc1ccc(F)cc1)C(=O)OC[C@H]1CCCN1C(=O)[C@@H](CC=C)CC(=O)N(CCO)Cc1ccccc1`, the Potency was 39.8 µM (active).

Turning to `Cc1c(CCC(=O)NCCCN2CCCC2=O)c(=O)oc2c(C)c(O)ccc12`, the Potency result was “inactive”.

Take `COc1ccc(-c2cn3nc(SCC(=O)NCC4CCCO4)ccc3n2)cc1` (centres undefined): the Potency result is “inactive”.

Consider `O=C(OCC(=O)c1ccc[nH]1)c1cncc(Br)c1`, for which the Potency result was “inactive”.

With `O=C(O)c1cc2cc(Cl)cc(Cl)c2oc1=O`, the Potency entry was “inactive”.

Regarding `Cc1onc(C(=O)NC2CCCCC2)c1[N+](=O)[O-]`, the Potency entry is “inactive”.

Regarding `Cc1nc2ccccc2c(=O)n1/N=C/c1ccc(O)c(O)c1O`, the Potency entry was “inactive”.

With `Cc1cc(C)nc(SC2CC(=O)N(c3ccc(C)c(C)c3)C2=O)n1` (centres undefined), the Potency entry was “inactive”.

As to `N#Cc1cc2c(=O)n3ccccc3nc2n(Cc2cccnc2)c1=O`, the Potency result was “inactive”.

Take `CCCCNc1c(-c2ccc(SC3CCCCC3)cc2)nc2cnccn12`: the Potency entry was “inactive”.

As for `OC[C@@H]1[C@@H](c2ccc(Cl)cc2)C(c2cccc(Cl)c2)=NN1c1ccccc1`, the Potency entry was “inactive”.

For `COc1ccc(C(CCN(Cc2ccc(OC)c(OC)c2)C(=O)CCl)c2ccccc2)cc1` (centres undefined), the Potency is 31.6 µM (active).

`Cc1ccc(CNC(=O)C2CCN(c3nnc(N4CCCC4=O)s3)CC2)cc1`: the Potency result is “inactive”.

For `Cc1ccc(SCc2nn(C)c(Cl)c2C=O)cc1`, the Potency result was “inactive”.

Take `N#Cc1cc2c(nc1SCC(=O)Nc1nccs1)CCCCC2`: the Potency result is “inactive”.

Consider `COc1ccc(CSc2ncnc3sccc23)cc1F`, for which the Potency entry was “inactive”.

For `O=C(NCc1cccnc1)/C(=C\c1ccc(-c2cccc(Cl)c2)o1)S(=O)(=O)c1ccccc1`, the Potency was 31.6 µM (active).

With `CCC1CCCCN1c1nc2c(C=O)c(C)nn2c2ccccc12` (centres undefined), the Potency result was “inactive”.

Regarding `CCc1ccc(OCCn2c(C3CC(=O)N(Cc4ccc(F)cc4)C3)nc3ccccc32)cc1` (centres undefined), the Potency was 39.8 µM (active).

On to `O=S1(=O)C=C(Sc2nc3cc(Cl)ccc3o2)c2ccccc21`, for which the Potency is 10 µM (active).

As to `CCN(CC)C(=O)CSC(Nc1cccc(F)c1)=C(C#N)C#N`, the Potency entry was “inactive”.

For the compound `CCc1cc(C(=O)c2ccc(C)cc2)c(NC(=O)CCl)s1`, the Potency is 31.6 µM (active).

For the compound `Cc1cc(NC(=O)CCC(=O)N(C(C(=O)NC(C)(C)C)c2ccccc2Cl)C(C)(C)C)no1` (centres undefined), the Potency entry was “inactive”.

Regarding `C=Cc1ncc(OC)c2c1[nH]c1ccccc12`, the Potency was 11.9 µM (active).

As for `Cc1cccc(N=C(S)N=Nc2c(O)n(CN3CCOCC3)c3ccccc23)c1C`, the Potency was 6.31 µM (active).

For `CCOc1ncccc1C(=O)Nc1nc(C(C)(C)C)cs1`, the Potency was 39.8 µM (active).

Consider `Cc1nc(CS(=O)(=O)c2ccccn2)sc1C(=O)NNC(=O)c1ccccc1`, for which the Potency entry is “inactive”.

In the case of `CCc1ccccc1S(=O)(=O)Cc1ccc(C(=O)NCCc2ccc(Cl)cc2)o1`, the Potency is 25.1 µM (active).

With `COc1ccccc1CC(=O)NC(=O)c1ccccc1O`, the Potency result is “inactive”.

With `COC(=O)C1CCN(C(=O)COC(=O)c2ccc(N3CCCC3=O)cc2)CC1`, the Potency result is “inactive”.

For the compound `Cc1ccc(Cl)cc1-n1c(=O)c2sc3ccccc3c2n(CC(=O)NC2CCCC2)c1=O`, the Potency was 11.2 µM (active).

Turning to `Cc1ccc(N2C(=O)/C(=C/NC3CCS(=O)(=O)C3)c3ccccc3C2=O)c(C)c1` (centres undefined), the Potency result is “inactive”.

Take `C=Cc1ccc(Cn2c(C(=O)O)c(CNCc3cccs3)c3ccc(C)cc32)cc1`: the Potency is 25.1 µM (active).

Turning to `OC[C@@H]1[C@@H](c2ccccc2)C(c2ccccc2)=NN1c1ccccc1`, the Potency result is “inactive”.

Turning to `Cc1nc(NC(=O)/C=C/c2ccccc2)sc1C(=O)Nc1ccc(Cl)cc1`, the Potency is 39.8 µM (active).

In the case of `O=[N+]([O-])c1ccc(C2=CSC3=NCCN23)cc1`, the Potency result is “inactive”.

With `Cc1cccc(NC(=O)c2ccc(N(Cc3ccccc3)S(C)(=O)=O)cc2)c1`, the Potency is 25.1 µM (active).

With `COc1cccc(/C=C/c2nc(C#N)c(N3CCC(C(N)=O)CC3)o2)c1`, the Potency entry is “inactive”.

As for `CN(C(=O)COC(=O)c1cc2ccccc2cc1O)c1ccccc1`, the Potency result was “inactive”.

As to `CN1c2ccccc2Oc2nnc(Cl)cc21`, the Potency result is “inactive”.

For `Cc1csc(NC(=O)C2CCN(C(=O)c3ccccc3C)CC2)n1`, the Potency entry was “inactive”.

As for `COc1ccc(CNC(=O)C(C#N)c2nc3ccccc3nc2N2CCCC2)cc1` (centres undefined), the Potency result is “inactive”.

For the compound `Sc1nnc(-c2cc3c(s2)-c2ccccc2CC3)o1`, the Potency result is “inactive”.

Regarding `CCCCN(C)CCCNC(=O)C1CCN(c2nc3ccc(CC)cc3s2)CC1`, the Potency was 28.2 µM (active).

For the compound `COc1ccccc1Nc1nc2cc(C)ccc2cc1C#N`, the Potency result is “inactive”.

`O=C(Nc1ccccc1)N1CCN(C2c3ccccc3-c3ccccc32)CC1`: the Potency result is “inactive”.

As to `Oc1ccc(Cl)cc1/C=N/c1ccc2c3c(cccc13)CC2`, the Potency result is “inactive”.

With `COc1ccc(-c2c(C#N)c(N)nc3c2CCC3)cc1`, the Potency entry is “inactive”.

Turning to `Oc1cccc(Nc2c3ccccc3nc3ccccc23)c1`, the Potency entry was “inactive”.

In the case of `Cc1cc2c(cc1C)CSC(c1c(O)ccc3ccccc13)SC2`, the Potency is 35.5 µM (active).

As for `Oc1ccc(N=Nc2n[nH]c(-c3ccc(Cl)cc3)n2)cc1`, the Potency is 35.5 µM (active).

For the compound `CC(C)(C)c1ccccc1NC(=O)c1cnn2c(C(F)F)cc(-c3ccccc3)nc12`, the Potency entry is “inactive”.

On to `COc1cccc2c1C(=O)C=C(C)C2=O`, for which the Potency entry was “inactive”.

Regarding `O=C(CCS(=O)(=O)c1ccc(F)cc1)Nc1nc(-c2ccncc2)cs1`, the Potency was 39.8 µM (active).

Regarding `COc1ccc(CN(CCC(c2ccccc2)c2ccc(OC(C)C)cc2)C(=O)CCl)cc1OC` (centres undefined), the Potency was 6.31 µM (active).

Regarding `Cc1onc(-c2ccccc2Cl)c1C(=O)Nc1cc(=O)n(C)c(=O)n1C`, the Potency result was “inactive”.

Turning to `CN(C)CCN/C=C1/C(=O)N(Cc2ccccc2)C(=O)c2ccccc21`, the Potency result was “inactive”.

With `O=C(c1nc2n(n1)C(c1ccc(Cl)cc1)C=C(c1ccccc1)N2)N1CCOCC1` (centres undefined), the Potency entry is “inactive”.

Regarding `COC(=O)c1ccc(CSc2nc(C(F)F)cc(C)c2C#N)o1`, the Potency entry was “inactive”.

With `COCCCNC(=O)c1c(N)n(-c2cccc(S(N)(=O)=O)c2)c2nc3ccccc3nc12`, the Potency result is “inactive”.

For `CN1/C(=C/C=C/c2n(C)c3cc([N+](=O)[O-])c([N+](=O)[O-])cc3[n+]2C)C(C)(C)c2ccccc21`, the Potency is 7.94 µM (active).

`CC[n+]1c(/C=C/c2ccc(OC(C)=O)c(OC)c2)ccc2ccccc21`: the Potency is 22.4 µM (active).

On to `Nc1c(N(CCC2=CCCCC2)C(=O)COc2ccc(F)cc2Cl)c(=O)[nH]c(=O)n1Cc1ccccc1`, for which the Potency was 11.9 µM (active).

On to `O=C(CN1C(=O)CSc2ccc(C(F)(F)F)cc21)Nc1ccccc1`, for which the Potency entry is “inactive”.

For the compound `COc1cccc(CNn2cnnc2)c1O`, the Potency entry is “inactive”.

Consider `CCOc1ccccc1/N=c1\oc2cc(O)ccc2cc1C(=O)NCC1CCCO1` (centres undefined), for which the Potency entry was “inactive”.

Take `CC(C)Cc1ccc(C(C)/C=C2/CCC(CN3CCCCC3)C2=O)cc1` (centres undefined): the Potency was 35.5 µM (active).

As for `COCCCNC(=O)c1cc2c(=O)n3cccc(C)c3nc2n(C(C)C)c1=N`, the Potency result was “inactive”.

For the compound `CCOC(=O)/C(C#N)=C(C)/C=C1\Sc2ccccc2N1CC`, the Potency entry was “inactive”.

For `C/C(=N\c1ccc(C)cc1C)c1sc2ccccc2c1O`, the Potency result is “inactive”.

As to `Cc1ccc(CNC(=O)CN(c2ccc(C(C)C)cc2)S(=O)(=O)c2c(C)n[nH]c2C)cc1`, the Potency is 35.5 µM (active).

Consider `CCN(CC)c1ccc(/C=C(\C#N)c2ccccn2)cc1`, for which the Potency result is “inactive”.

Turning to `CCCn1c(O)nnc1SCC(=O)N(C1CCCCC1)C1CCS(=O)(=O)C1` (centres undefined), the Potency result is “inactive”.

Regarding `Cc1cccc(NC(=O)c2sc3nc4c(c(-c5ccco5)c3c2N)CCC4)c1`, the Potency entry was “inactive”.

Regarding `COc1cccc(CN2C(=O)c3cccc(N)c3C2=O)c1`, the Potency result is “inactive”.

For the compound `CC1(C)NC(=O)N(CC(=O)N2CCN(S(=O)(=O)c3cc(Cl)ccc3Cl)CC2)C1=O`, the Potency entry is “inactive”.

`Cc1c(-c2ccccc2)cnc2c(C)cccc12`: the Potency result is “inactive”.

On to `O=C(c1cnc2nc3ccccc3n2c1)c1cc(F)ccc1O`, for which the Potency result was “inactive”.

For `CC1=C(C(=O)c2ccccc2)C(c2ccc(O)cc2)NC(S)=N1` (centres undefined), the Potency entry was “inactive”.

Regarding `COc1cccc(C(=O)Nc2nnc(-c3ccc(Cl)cc3)o2)c1`, the Potency is 35.5 µM (active).

For the compound `CC(=O)c1ccc2cccc3c2c1NC(C)=N3`, the Potency entry was “inactive”.

For the compound `CCOC(=O)c1cc2c(=O)n3ccccc3nc2n(CCCOC)/c1=N\C(=O)C(C)Oc1ccccc1` (centres undefined), the Potency result was “inactive”.

On to `O=C1/C(=C/c2cccc(Cl)c2)CSc2sccc21`, for which the Potency entry was “inactive”.

With `O=[N+]([O-])c1ccc(-c2nc(NCC3CCCO3)c3ccccc3n2)cc1` (centres undefined), the Potency entry was “inactive”.

With `CC[C@]12c3[nH]c4ccc(Cl)cc4c3CCN1C(=O)[C@@H](CC(=O)NC/C=C(\C)CCC=C(C)C)C[C@@H]2C(=O)N1CCN(C(=O)C2CC2)CC1`, the Potency is 25.1 µM (active).

Take `CNC(=O)OCc1nc(SSC(C)(C)C)n(C)c1COC(=O)NC`: the Potency was 23.8 µM (active).

Regarding `CC(=O)Nc1ccc(OC(F)(F)Cl)cc1`, the Potency result was “inactive”.

Take `CCOc1ccccc1-c1nc(-c2ccc(C)nc2OC)no1`: the Potency result was “inactive”.

For the compound `O=C(C#Cc1ccccc1)c1ccc([N+](=O)[O-])cc1`, the Potency was 25.1 µM (active).

Take `O=C(C=P(c1ccccc1)(c1ccccc1)c1ccccc1)c1ccccc1-c1ccccc1C(=O)C=P(c1ccccc1)(c1ccccc1)c1ccccc1`: the Potency was 20 µM (active).

As to `COc1ccc(OC)c(/C=C/C(=O)N(C)CC(=O)Nc2cc(C)ccc2C)c1`, the Potency entry is “inactive”.

Consider `Cc1ccc(-c2ocnc2C(=O)Nc2nc(C)cs2)cc1`, for which the Potency entry is “inactive”.

As for `CCN(CC)c1ccc2c(Cl)c(Br)c(=O)oc2c1`, the Potency result is “inactive”.

Take `CCCCn1c(NC(=O)c2ccccc2)c(C#N)c2nc3ccccc3nc21`: the Potency result was “inactive”.
